Experiments:
Experiment in all cases: PBM binding z-score (relative to random genomic background probes); higher = stronger binding; sequences stand for … in GC…GCGATTGACAGCGTAGAATGAAGG
[1] = test system: RARb homodimer (NR concentration 270 nM)
Outline: (§1)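 Antibodies against each partner of ligand-free nuclear receptor dimers (one per run) detected binding on custom Agilent 4×180K protein-binding microarrays after 1 h incubation. The double-stranded probes had 34-nt variable regions carrying direct-repeat seeds, single-nucleotide variants, half-site ablations and random human genomic background sequences. Binding z-scores, from regression-normalized fluorescence, use the random background probes as reference.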

[2] = test system: RARg:RXRa (NR concentration 270 nM, RXRa partner concentration 90 nM)
Outline: as §1

[3] = test system: RARg homodimer (NR concentration 270 nM)
Outline: as §1

[4] = test system: RXRa DBDmut IVT, anti-RXR (DBD mutation: RXRa K156A/R161A, NR concentration 90 nM)
Outline: as §1

[5] = test system: RXRa homodimer (NR concentration 180 nM)
Outline: as §1

[6] = test system: THRa:RXRa (NR concentration 90 nM, RXRa partner concentration 90 nM)
Outline: as §1

[7] = test system: THRa homodimer (NR concentration 90 nM)
Outline: as §1

[8] = test system: VDR homodimer (NR concentration 270 nM)
Outline: as §1

Row | Sequence | PBM binding z-score [1] | PBM binding z-score [2] | PBM binding z-score [3] | PBM binding z-score [4] | PBM binding z-score [5] | PBM binding z-score [6] | PBM binding z-score [7] | PBM binding z-score [8]
1 | GGAACGAGGGCAATTTGATAGCAGAGTTTGATGG | 0.804 | 1.04 | 1.25 | 1.74 | 0.881 | 0.709 | -0.191 | 0.777
2 | CATCCAAGGTCAGCAGGTCAGTGAAAGCGACGTG | 5.04 | 6.2 | 7.09 | 2.7 | 6.07 | 3.89 | 2.76 | 2.18
3 | TCGAGTAGGTTACCAATGGGGCATTCCGCTTTCT | 0.449 | 0.942 | 0.197 | 0.173 | 0.226 | -0.155 | -0.631 | -0.741
4 | CCGACTGCGGCAAAGGTTACCATACTCAGTACGA | 2.07 | 1.43 | 1.07 | 0.531 | 2.46 | 1.33 | 0.0326 | 0.183
5 | CTACCAAGGTGAACAACGTCGTTGATTACTATTC | 0.607 | 0.832 | 0.962 | 0.685 | 0.887 | 1.79 | 0.72 | -0.472
6 | TATACAGGGTCAAAGGCCAGTGTACGAATGTCGA | 3.45 | 5.7 | 5.08 | 2.97 | 7.04 | 3.57 | 0.905 | 2.75
7 | CGAACGAGGGCATGAGTTGTTAGCAAATGCCGAT | 0.54 | 0.951 | 1.44 | 2.23 | 0.556 | 1.08 | -0.284 | 1.12
8 | CAAACTAGGTCAGCGGAAGGTCAAAGTCCGCATG | 5.24 | 7.66 | 6.32 | 1.11 | 4.98 | 4.05 | 1.64 | 2.6
9 | CCTAGCAGGCCAATCTGGGTGACTCAAGGCTTGA | -0.195 | -0.294 | -0.326 | -0.391 | -0.592 | 2.16 | -0.548 | -0.648
10 | CCGACTGGGGCAAAGGATACCATACTCAGTACGA | 0.263 | 0.271 | 0.572 | -0.0232 | 0.075 | -0.155 | -0.322 | -0.406
11 | ATCGAAAGGGCGAAGGTGAGTATACCCACCCGAA | 1.17 | 1.63 | 1.2 | -0.634 | 1.59 | 0.3 | -0.75 | -0.263
12 | GCTATTAGTTGATAGGGCAACCGAATGATTCTCG | 0.604 | 0.208 | 0.649 | 0.36 | 0.26 | -0.111 | -0.518 | 0.0585
13 | TCTTGTATATCAACAGGAGGTTAAGAAAGATCGA | 0.861 | 0.722 | 0.592 | 0.943 | 1.25 | 1.18 | 0.039 | 0.491
14 | ACTAGCAGGCCAAGTTTGGGCCACTCAAACAAAG | 0.113 | 0.0368 | 0.111 | -0.286 | -0.539 | 0.356 | -0.681 | -0.556
15 | TAGCCTAGGTCAGAACGGGCCAGTATACGCTATA | 1.79 | 2.22 | 2.92 | -0.315 | 1.19 | 2.46 | -0.361 | -0.307
16 | CGTCCAAGATCAGCAGGTCAGTGAAAGCGACGTG | 2.09 | 1.01 | 1.51 | 0.253 | 0.844 | 1.11 | 0.018 | 0.137
17 | CCTTACGGGTCACGAGGTTAGAGCACGACGAGCG | 3.63 | 6.04 | 5.46 | 2.04 | 6.47 | 3.45 | 0.765 | 1.84
18 | CCTTACGGGTCACCGACAGGTTATAGCATTTGGA | 3.79 | 6.61 | 5.55 | 1.12 | 6.11 | 3.23 | 0.772 | 1.09
19 | CCTAGCAGGCCAATCTGGGTCACTAAAGGCTTGA | 2.01 | 0.915 | 1.17 | 0.23 | 0.402 | 3.4 | 0.446 | 0.000244

Row | Sequence | PBM binding z-score [1] | PBM binding z-score [2] | PBM binding z-score [3] | PBM binding z-score [4] | PBM binding z-score [5] | PBM binding z-score [6] | PBM binding z-score [7] | PBM binding z-score [8]
20 | TCTCCGAGGACACGAAGGTCAGAGCTTTCCAGAG | 3.51 | 3.46 | 4.49 | 0.665 | 2.02 | 3.74 | 2.44 | 1.76
21 | CTCGAAAGGTCGGTTGAGGTGAGTGTACGGATAA | 2.49 | 2.68 | 2.86 | 0.363 | 2.49 | 5.02 | 1.78 | 1.29
22 | CCTACTGGGCCATCAGGTCATAGATATCAACGTT | 2.46 | 2.03 | 1.95 | -0.116 | 1.28 | 3.09 | 2.91 | 1.11
23 | AGTCAAAGTCCATCTAGGTAACGTAAGATATGCT | 0.564 | 0.538 | 1.09 | 1.23 | -0.0358 | 1.14 | 0.0644 | 0.572
24 | CCTATTTGTTGACCATAAGGGCAACCGAAGCTCG | 2.18 | 0.901 | 1.09 | 0.849 | 0.768 | 1.78 | 1.89 | 0.782
25 | CGATCGAGGGCATGAGTTGATAGCAAATGCCGAT | 0.615 | 1.06 | 1.18 | 1.75 | 0.725 | 1.04 | -0.645 | 1.5
26 | TCTTGTAGATTAAGCAGGTTAAGAAAGCCTGAGT | 0.394 | -0.0145 | -0.457 | 0.673 | 0.377 | 0.509 | -0.386 | 0.113
27 | TAGCCTAGGTCATTGGGCCAATATAGTACGCATC | 2.88 | 4.02 | 3.84 | 1.41 | 2.93 | 2.91 | 1.2 | 1.1
28 | CTCGAAAGGTCGGTTGAGGTGAGTAGACGGATAA | 2.44 | 2.67 | 2.67 | 0.673 | 2.28 | 5.01 | 1.3 | 0.235
29 | CCTTACGGGTCACTGCCAGGTTATAGCATTTGGA | 3.13 | 5.43 | 4.16 | 1.46 | 4.62 | 3.4 | 0.811 | 1.47
30 | CCGAGTAGTTTATGGGGCATTCAGGCAACGGTGA | 0.512 | -0.0698 | 0.182 | 0.904 | -0.158 | 0.238 | 0.0882 | 0.37
31 | TATACAGGGTCAAAGGCCCGAGTACGAATGTCGA | 2.83 | 5.28 | 4.67 | 2.83 | 5.91 | 3.23 | 0.794 | 2.5
32 | GGAACGAGGGCACGTTGATAGCAGAGTTTGATGG | 1.27 | 1.53 | 2 | 2 | 0.885 | 1.41 | 0.0368 | 1.03
33 | ATCTCTAGGTAAGGATAGTTCAGTGAATGCAAAT | 1.05 | 0.45 | 0.907 | 0.233 | -0.127 | 1.21 | 0.86 | 0.73
34 | CGTCAAAGTTCAAGGTAACGTCACAGAAAGCAGC | 4.13 | 5.4 | 6.15 | 4.55 | 4.78 | 3.12 | 1.48 | 3.12
35 | CGTCCCAGGTCAATGCTAGGTCAGTGAAAGCATT | 4.23 | 6.41 | 5.01 | 1.99 | 3.1 | 4.25 | 2.99 | 1.74
36 | TCATATAGGTAAACAGGTGGAAGTCCGTAAGTTA | 0.247 | 0.462 | 0.0474 | 1.38 | 0.624 | 0.188 | 0.00908 | 0.154
37 | ATATCAAGGTGATCGTGAGGTCGTTGATACTAAC | 1.5 | 2.42 | 1.24 | 0.829 | 1.61 | 3.46 | 2.27 | 2.79
38 | CCGACTGGGGCAACGTTACCATAACGCACAGCCA | -0.0419 | 0.137 | 0.521 | -0.207 | -0.126 | -0.262 | -0.261 | -0.403

Row | Sequence | PBM binding z-score [1] | PBM binding z-score [2] | PBM binding z-score [3] | PBM binding z-score [4] | PBM binding z-score [5] | PBM binding z-score [6] | PBM binding z-score [7] | PBM binding z-score [8]
39 | GCTGCTAGGTCAGGTTGGTCAGCTGACGGGTACG | 2.62 | 2.79 | 3.56 | 0.752 | 1.09 | 1.81 | 0.492 | 0.505
40 | CCTCCTGGGCCATCAGGTCATTGATATCAACGTT | 2.47 | 1.98 | 1.71 | -0.401 | 1.15 | 3.04 | 3.09 | 1.18
41 | TAGCCTAGGTCATTGGGCCACTATAGTACGCATC | 3.11 | 3.84 | 4.24 | 1.92 | 2.97 | 2.87 | 1.3 | 1.77
42 | CATACAGGGTCACCTAGGCCAGAGTAGGGACGGC | 3.71 | 5.53 | 5.52 | 2.15 | 6.27 | 3.65 | 1.57 | 2.32
43 | ATCTCTAGGTAAAAAGTTCAGTGAAAGAGAGGAC | 2.67 | 2.69 | 2.46 | 0.695 | 1.04 | 1.22 | 0.595 | 1.56
44 | AGAACGAGGGCAATGAGTTGATAGTACGGGTGGC | 1.2 | 1.3 | 1.61 | 2.24 | 0.933 | 0.88 | -0.483 | 3.56
45 | TCATATAGGTGAAGGTGAAAGTCGAACGATATGA | 1.3 | 1.42 | 1.48 | 0.518 | 1.6 | 0.793 | -0.343 | -0.0365
46 | ATACGAAGGTGATCGTGAGGTCGTTGATACTAAC | 1.55 | 2.15 | 0.985 | 0.65 | 1.6 | 3.28 | 1.94 | 2.48
47 | GCTGCTAGGTCAGGTTGGTCAGCTAGCGGGTACG | 2.7 | 2.69 | 3.44 | 0.414 | 0.963 | 1.71 | 0.421 | -0.146
48 | CCGACTGGGGAAAAGGTTACCATACTCAGTACGA | 1.79 | 1.37 | 0.901 | 0.237 | 1.86 | 1.05 | -0.101 | 0.0305
49 | TGTAGCAGGCCAGAGGGTCACTCAAGAGGTACGG | 2.85 | 2.8 | 2.7 | -1.32 | 2.64 | 1.59 | -0.464 | 0.427
50 | TCTTATAGGTAAAAGGTGAAAGTCGGTGTGGTAA | 1.91 | 2.24 | 0.977 | 1.69 | 3.2 | 1.8 | 0.525 | 0.326
51 | CCTTACGGGTCACTGACAGGTTATAGCCTTTGGA | 3.15 | 5.69 | 4.21 | 2 | 4.83 | 2.9 | 0.294 | 1.14
52 | AATAGCAGGCCAAGTTTGGGTCACTCAAACAAAG | 2.31 | 2.53 | 1.67 | -0.564 | 0.964 | 2.63 | 0.748 | 0.388
53 | CCTAGCAGGCCTATCTGGGTCACTCAAGGCTTGA | 1.68 | 0.716 | 0.616 | -0.488 | 0.644 | 2.3 | 0.219 | -0.239
54 | CCTAGCACGCCAGGGTCACTCAAGCATTTCGCTT | 2.65 | 2.94 | 2.18 | 0.65 | 3.14 | 2.76 | 1.12 | 0.973
55 | GCTTGTAGATCAAGGTTAATAAAGACTAAGCTAA | 0.0389 | 0.0476 | 0.168 | -0.167 | 0.452 | 1 | -0.489 | -0.152
56 | TCTGCTAGGTCAGTTGGACAGCTAACGAGCTGCC | 1.99 | 2.24 | 3.47 | 0.472 | 0.621 | 1.12 | -0.399 | -0.808
